# Reference: ChEMBL document CHEMBL3988442, “University of Dundee, Small-Polar-MMV Screening Library” (2021)
# For some assays here: Results with a measured potency or affinity are listed apart.
# Key:
# Design in all cases: scale not given: direction of the effect not stated beside the values
# [1] = molecular target: Protein translocase subunit SecA (Escherichia coli (strain K12)) (UniProt P10408); experiment: Assay to Identify E. coli SecA ATPase Inhibitors; assay type: functional; settings: 30 µM
# [2] = molecular target: T1, Ubiquitin-activating enzyme e1, putative (Leishmania donovani (strain BPK282A1)) (UniProt E9BSI1); experiment: Leishmania donovani Ubiquitin Activating Enzyme (LdE1); assay type: functional; settings: 30 µM
# T1 sequence (whole entry): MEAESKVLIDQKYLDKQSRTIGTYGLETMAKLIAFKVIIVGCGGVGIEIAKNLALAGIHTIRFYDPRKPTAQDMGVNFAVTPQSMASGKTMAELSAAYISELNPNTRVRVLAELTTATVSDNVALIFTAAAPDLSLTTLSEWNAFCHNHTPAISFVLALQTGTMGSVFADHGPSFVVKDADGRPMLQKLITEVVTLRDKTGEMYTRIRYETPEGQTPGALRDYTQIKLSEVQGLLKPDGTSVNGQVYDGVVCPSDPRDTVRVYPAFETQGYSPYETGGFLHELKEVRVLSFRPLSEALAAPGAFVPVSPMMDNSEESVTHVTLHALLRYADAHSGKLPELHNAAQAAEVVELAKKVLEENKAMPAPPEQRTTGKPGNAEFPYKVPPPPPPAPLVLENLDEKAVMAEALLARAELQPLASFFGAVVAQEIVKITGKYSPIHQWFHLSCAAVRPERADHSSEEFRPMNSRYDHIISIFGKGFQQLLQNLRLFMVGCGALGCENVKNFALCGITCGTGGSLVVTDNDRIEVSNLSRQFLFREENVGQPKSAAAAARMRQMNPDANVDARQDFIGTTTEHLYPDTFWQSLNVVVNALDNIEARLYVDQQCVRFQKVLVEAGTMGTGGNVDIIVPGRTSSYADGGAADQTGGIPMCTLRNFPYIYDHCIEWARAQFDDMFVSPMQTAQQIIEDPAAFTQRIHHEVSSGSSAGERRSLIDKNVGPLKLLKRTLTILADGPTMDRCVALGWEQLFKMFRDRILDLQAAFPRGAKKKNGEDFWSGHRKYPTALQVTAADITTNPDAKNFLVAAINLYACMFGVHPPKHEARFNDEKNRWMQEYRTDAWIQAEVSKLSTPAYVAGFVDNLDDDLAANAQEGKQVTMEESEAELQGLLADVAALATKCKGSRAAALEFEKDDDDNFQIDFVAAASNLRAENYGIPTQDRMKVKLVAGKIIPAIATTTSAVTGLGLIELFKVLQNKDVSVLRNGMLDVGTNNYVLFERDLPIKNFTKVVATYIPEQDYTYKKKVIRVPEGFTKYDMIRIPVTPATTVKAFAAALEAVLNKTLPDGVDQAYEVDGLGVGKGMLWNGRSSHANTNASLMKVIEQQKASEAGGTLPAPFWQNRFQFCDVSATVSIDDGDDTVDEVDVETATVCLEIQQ
# [3] = molecular target: AMP-activated protein kinase, AMPK (Homo sapiens) (UniProt P54646+O43741+P54619+Q9UGJ0+Q9Y478+Q13131+Q9UGI9); experiment: AMP-dependent Kinase enzyme assay. An in vitro enzyme assay that detects ADP turnover that is directly proportional to AMPK activity. This uses naive AMPK that is activated during the assay with MK-8722; assay type: functional; settings: 30 µM
# [4] = molecular target: Sialic acid-binding Ig-like lectin 9 (Homo sapiens) (UniProt Q9Y336); experiment: Hs-Siglec9 ALPHAscreen SOP 20170721; settings: 10 µM
# Trypanosoma cruzi = experiment: Trypanosoma cruzi phosphomannomutase and mannose-1-phosphate guanylyltransferase assay; assay type: functional; settings: 10 µM
# [5] = molecular target: T2, Arginase-2, mitochondrial (Homo sapiens) (UniProt P78540); experiment: in vitro enzyme assay to detect the production of urea directly proportional to the activity of Arginase II; assay type: functional; settings: 33.3 µM; further: in the data most compounds retested in dose-response had high values
# T2 sequence (whole entry): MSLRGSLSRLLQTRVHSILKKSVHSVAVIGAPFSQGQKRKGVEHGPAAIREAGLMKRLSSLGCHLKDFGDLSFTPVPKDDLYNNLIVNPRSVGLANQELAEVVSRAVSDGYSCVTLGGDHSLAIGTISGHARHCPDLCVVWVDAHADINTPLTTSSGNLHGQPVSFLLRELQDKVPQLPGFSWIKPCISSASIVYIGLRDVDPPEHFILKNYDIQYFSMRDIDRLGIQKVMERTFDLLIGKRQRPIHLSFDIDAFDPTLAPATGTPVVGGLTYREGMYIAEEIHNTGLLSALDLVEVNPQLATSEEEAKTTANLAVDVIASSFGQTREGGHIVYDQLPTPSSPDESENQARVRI
# [6] = molecular target: T3, Proteasome subunit beta (Trypanosoma cruzi) (UniProt O96673); experiment: Trypanosoma cruzi proteasome chymotrypsin-like activity (TcProtChymo) assay.; further: in the data most compounds retested in dose-response had high values; assay type: functional; settings: 9.37 µM
# T3 sequence (whole entry): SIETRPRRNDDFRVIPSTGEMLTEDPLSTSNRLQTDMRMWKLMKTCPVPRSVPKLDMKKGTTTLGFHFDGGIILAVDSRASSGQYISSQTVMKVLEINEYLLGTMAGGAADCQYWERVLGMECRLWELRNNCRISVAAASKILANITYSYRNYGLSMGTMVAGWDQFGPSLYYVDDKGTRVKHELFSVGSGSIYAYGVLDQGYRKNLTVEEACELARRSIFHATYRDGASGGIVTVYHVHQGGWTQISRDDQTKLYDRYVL
# Homo sapiens = organism: Homo sapiens; experiment: To identify inhibition of the IFN signalling (Jak-Stat) pathway via expression of an eGFP reporter gene under the control of an IFN-stimulated response element (ISRE) containing MxA promoter.; assay type: functional; settings: 30 µM
# [7] = molecular target: T4, Tyrosyl-tRNA synthetase, putative (Trypanosoma cruzi (strain CL Brener)) (UniProt Q4DSP6); experiment: Trypanosoma cruzi tyrosyl tRNA synthetase (TcYRS) _High Tyrosine SOP; assay type: functional; settings: 30 µM; further: in the data most compounds retested in dose-response had high values
# T4 sequence (whole entry): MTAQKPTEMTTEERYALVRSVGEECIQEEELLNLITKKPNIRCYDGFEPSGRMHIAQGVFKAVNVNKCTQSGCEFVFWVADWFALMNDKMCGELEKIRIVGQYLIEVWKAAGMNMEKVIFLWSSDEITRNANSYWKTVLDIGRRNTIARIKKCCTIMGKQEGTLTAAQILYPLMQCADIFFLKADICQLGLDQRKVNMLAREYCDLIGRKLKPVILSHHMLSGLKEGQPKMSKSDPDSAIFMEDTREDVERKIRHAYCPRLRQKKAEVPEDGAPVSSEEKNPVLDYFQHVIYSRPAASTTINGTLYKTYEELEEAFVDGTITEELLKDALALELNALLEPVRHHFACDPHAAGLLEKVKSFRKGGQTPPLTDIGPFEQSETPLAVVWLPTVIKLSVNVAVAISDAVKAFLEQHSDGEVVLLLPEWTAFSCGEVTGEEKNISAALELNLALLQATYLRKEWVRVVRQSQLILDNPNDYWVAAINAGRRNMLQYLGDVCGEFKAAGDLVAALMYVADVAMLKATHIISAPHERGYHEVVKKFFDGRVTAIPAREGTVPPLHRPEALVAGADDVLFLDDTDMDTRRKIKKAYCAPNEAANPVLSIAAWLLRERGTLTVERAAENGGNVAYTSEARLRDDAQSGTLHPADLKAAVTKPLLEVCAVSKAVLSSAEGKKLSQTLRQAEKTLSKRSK
# [8] = molecular target: T4, Tyrosyl-tRNA synthetase, putative (Trypanosoma cruzi (strain CL Brener)); experiment: Trypanosoma cruzi tyrosyl tRNA synthetase (TcYRS) SOP; assay type: functional; settings: 30 µM
# [9] = molecular target: Chromo domain-containing protein 1 (Saccharomyces cerevisiae (strain ATCC 204508 / S288c) (Baker's yeast)) (UniProt P32657); experiment: ScCHD-1 Enzyme Inhibition Assay; assay type: functional; settings: 30 µM; further: in the data most compounds retested in dose-response had high values
# Sequence of Chromo domain-containing protein 1 (Saccharomyces cerevisiae (strain ATCC 204508 / S288c) (Baker's yeast)) (P32657 whole entry, the tested form may be a part): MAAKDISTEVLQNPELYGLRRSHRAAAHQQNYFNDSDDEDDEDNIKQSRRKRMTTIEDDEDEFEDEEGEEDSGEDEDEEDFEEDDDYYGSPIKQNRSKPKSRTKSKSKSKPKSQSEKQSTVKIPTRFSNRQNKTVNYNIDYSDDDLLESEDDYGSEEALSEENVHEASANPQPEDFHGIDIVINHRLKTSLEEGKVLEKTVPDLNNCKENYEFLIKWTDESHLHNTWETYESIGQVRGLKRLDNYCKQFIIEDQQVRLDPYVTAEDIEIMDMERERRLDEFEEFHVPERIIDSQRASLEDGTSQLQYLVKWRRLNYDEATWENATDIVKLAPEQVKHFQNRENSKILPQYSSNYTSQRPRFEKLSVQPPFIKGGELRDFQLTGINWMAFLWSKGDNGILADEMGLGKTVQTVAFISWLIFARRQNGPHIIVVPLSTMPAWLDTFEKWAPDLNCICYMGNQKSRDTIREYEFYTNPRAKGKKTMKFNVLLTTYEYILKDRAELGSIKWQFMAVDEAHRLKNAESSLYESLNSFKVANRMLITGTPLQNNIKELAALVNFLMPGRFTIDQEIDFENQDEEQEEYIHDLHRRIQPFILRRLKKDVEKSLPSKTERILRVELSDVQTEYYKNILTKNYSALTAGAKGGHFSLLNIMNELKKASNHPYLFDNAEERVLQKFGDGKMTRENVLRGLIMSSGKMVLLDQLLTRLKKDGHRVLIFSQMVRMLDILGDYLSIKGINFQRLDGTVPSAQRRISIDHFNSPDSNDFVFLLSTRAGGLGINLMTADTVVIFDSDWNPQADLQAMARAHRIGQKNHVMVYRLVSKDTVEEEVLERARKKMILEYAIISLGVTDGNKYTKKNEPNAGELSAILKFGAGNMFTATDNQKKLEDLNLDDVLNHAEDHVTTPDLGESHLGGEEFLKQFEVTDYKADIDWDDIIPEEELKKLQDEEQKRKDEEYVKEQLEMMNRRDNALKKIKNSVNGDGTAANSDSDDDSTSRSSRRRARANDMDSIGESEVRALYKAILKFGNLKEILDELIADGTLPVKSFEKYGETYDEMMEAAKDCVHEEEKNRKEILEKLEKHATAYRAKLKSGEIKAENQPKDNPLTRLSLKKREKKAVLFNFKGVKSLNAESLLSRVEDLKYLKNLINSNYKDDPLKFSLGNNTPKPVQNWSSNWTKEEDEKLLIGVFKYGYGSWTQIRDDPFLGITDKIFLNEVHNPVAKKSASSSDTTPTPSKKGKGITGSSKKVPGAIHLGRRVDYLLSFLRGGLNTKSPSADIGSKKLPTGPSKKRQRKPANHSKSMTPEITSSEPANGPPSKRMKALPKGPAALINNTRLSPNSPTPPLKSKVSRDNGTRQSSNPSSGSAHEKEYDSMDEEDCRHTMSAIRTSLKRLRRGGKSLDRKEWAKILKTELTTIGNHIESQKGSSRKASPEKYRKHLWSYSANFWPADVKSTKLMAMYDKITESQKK
# Sequence of Sialic acid-binding Ig-like lectin 9 (Homo sapiens) (Q9Y336 whole entry): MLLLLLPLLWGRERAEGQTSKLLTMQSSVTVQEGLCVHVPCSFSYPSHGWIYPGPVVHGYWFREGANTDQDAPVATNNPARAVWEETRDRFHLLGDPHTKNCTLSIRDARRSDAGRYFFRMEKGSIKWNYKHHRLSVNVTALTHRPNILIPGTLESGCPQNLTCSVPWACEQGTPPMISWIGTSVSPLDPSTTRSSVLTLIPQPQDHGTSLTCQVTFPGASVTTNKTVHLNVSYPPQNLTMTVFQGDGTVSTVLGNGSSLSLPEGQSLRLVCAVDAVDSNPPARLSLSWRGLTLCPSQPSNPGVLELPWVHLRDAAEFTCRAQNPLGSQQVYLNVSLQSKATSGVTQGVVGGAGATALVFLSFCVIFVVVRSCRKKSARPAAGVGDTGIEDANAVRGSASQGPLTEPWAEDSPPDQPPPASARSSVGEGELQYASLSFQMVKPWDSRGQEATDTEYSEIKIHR
# Sequence of Protein translocase subunit SecA (Escherichia coli (strain K12)) (P10408 whole entry): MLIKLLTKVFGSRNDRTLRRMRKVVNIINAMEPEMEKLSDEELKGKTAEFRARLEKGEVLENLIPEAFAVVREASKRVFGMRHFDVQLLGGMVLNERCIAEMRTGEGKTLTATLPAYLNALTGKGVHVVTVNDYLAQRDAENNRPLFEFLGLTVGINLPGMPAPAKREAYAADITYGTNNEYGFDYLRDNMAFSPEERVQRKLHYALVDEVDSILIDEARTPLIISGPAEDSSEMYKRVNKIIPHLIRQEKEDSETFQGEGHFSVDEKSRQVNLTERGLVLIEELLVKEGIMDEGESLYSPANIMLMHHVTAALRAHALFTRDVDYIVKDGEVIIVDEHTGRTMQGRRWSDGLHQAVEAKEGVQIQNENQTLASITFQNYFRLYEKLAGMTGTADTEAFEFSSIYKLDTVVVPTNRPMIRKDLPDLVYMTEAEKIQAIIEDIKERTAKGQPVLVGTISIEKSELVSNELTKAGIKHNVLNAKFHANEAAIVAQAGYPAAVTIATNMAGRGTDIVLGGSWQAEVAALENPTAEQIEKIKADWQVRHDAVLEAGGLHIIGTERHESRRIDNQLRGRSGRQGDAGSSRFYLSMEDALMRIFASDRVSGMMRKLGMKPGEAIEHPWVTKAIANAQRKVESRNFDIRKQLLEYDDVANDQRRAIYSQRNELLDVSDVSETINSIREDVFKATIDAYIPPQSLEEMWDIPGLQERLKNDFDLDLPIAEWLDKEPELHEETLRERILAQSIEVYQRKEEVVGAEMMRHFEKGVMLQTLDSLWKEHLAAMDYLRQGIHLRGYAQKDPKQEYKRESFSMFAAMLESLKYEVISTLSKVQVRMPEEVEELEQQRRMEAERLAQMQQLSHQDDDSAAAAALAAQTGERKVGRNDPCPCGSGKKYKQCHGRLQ
SMILES,Percent Effect [1] [%],Percent Effect [2] [%],Percent Effect [3] [%],Percent Effect [4] [%],Percent Effect (Trypanosoma cruzi) [%],Percent Effect [5] [%],Percent Effect [6] [%],Percent Effect (Homo sapiens) [%],Percent Effect [7] [%],Percent Effect [8] [%],Percent Effect [9] [%]
O=C(Nc1cccnc1)[C@H]1C[C@@H]2CN(C(=O)NC3CCCC3)C[C@H]1O2,-0.299,13.5,5.36,-10.3,-6.94,6.69,24.5,-1.23,0,15.4,-0.793
COc1cccc(CN2CCN(c3ccc4nncn4n3)C(C)C2)c1 (configuration not stated),-6.29,-20.8,-1.07,-4.72,-3,0.712,-1.86,85.3,6.8,-2.44,5.81
Cn1cc(C2CC(=O)NC23CCN(CC2CC2)CC3)cn1 (configuration not stated),-4.62,5.33,-4.75,13.8,2.32,4.12,10.1,0.353,1.04,10,-6.87
CC(C)c1ncc2c(n1)CN(Cc1ccc(C(N)=O)cc1)CC2,-5.85,18.4,-25.7,-1.87,10.7,-2.68,11.5,11.1,12.2,19.5,-14.2
CCc1nc(C2CCCN(C(=O)c3ccc4c(c3)nnn4C)C2)no1 (configuration not stated),-9.33,18.2,-4.8,-5.84,5.19,-4.42,14.3,5.49,-10.5,21.2,-20.9
N#Cc1ccccc1OCCN1CCC(N2CCNC2=O)CC1,-1.9,5.41,-4.78,2.6,0.65,-1.29,6.28,8.35,6.93,13.4,-0.203
CCC(CNC(=O)c1ccc(Br)o1)N1CCc2ccccc2C1 (configuration not stated),-2.45,-2.7,-0.754,2.18,2.51,-2.38,10.9,11.9,0.529,-4.88,-2.21
COc1ccc(OCCNCCn2cccn2)cc1,1.21,1.27,-2.53,10.8,-1.95,7.1,6.69,6.41,-1.04,2.53,-1.82
Cc1ccc(F)cc1S(=O)(=O)N(C)CC(N)=O,-2.13,11,-2.95,2.8,-1.19,-2.79,14.8,-1.31,9.38,16.1,-0.907
CC(C)(C)c1nnc(CN2CCN(S(C)(=O)=O)CC2)o1,-2.63,13.5,-2.69,19.5,3.48,1.43,12.1,5.81,2.65,12.2,-3.73
CCn1nc(C)c2ncnc(NCCCN3CCOCC3)c21,-5.99,9.33,-3.7,9.5,0.786,-2.64,12.2,-4.74,5.29,12.8,-10.7
CCc1csc(C2CCCN(C(=O)c3cnn(CC)c3)C2)n1 (configuration not stated),-1.78,-2.63,68.6,-1.18,-1.46,3.55,6.04,6.86,3.19,-2.6,-7.82
COc1ccc(C2=CCN(C(=O)C3CCN(C)C(=O)C3)CC2)cc1 (configuration not stated),-3.77,15.8,2.43,-4.29,9.06,1.8,7.19,6.58,7.39,16.1,-5.39
O=C(O)c1nnn(Cc2cccc(C(F)(F)F)c2)c1-c1cccnc1,2.36,6.67,10.2,-2.89,-4.13,-10.4,8.5,4,7.41,12.8,-7.79
Cc1ccccc1CN1CCCN(C2CCOC2=O)CC1 (configuration not stated),-1.89,-18.9,-9.35,10.9,-3.3,1.2,10.4,0.38,2.46,3.7,1.51
CCOCC(=O)N1CCC(Oc2ccc(Cl)cn2)CC1,-0.654,7.79,2.32,8.91,-0.888,4.52,25.9,21.4,8.47,8.97,-8.06
Cc1cc(C2CCCN(C(=O)c3ccc(C)[nH]c3=O)C2)n[nH]1 (configuration not stated),1.38,0,-0.306,6.13,-1.04,-0.401,1.08,-7.96,3.45,-1.24,4.03
COc1ccccc1OCc1cc(C(=O)N2C[C@H](O)[C@@H](N(C)C)C2)n[nH]1,-3.86,6.94,0.606,-3.31,-1.46,0.442,11.9,9.72,2.1,2.56,-2.07
CCCc1n[nH]c(C2CN(C(=O)CCCn3cccn3)CCO2)n1 (configuration not stated),-4.8,-4.17,-0.0148,-2.33,-2.82,-0.883,7.89,-2.8,-1.05,-2.56,5.04
CCN(CC)C(=O)c1nnc2ccc(N3CCOCC3)cc2n1,-7.46,9.33,-17.9,3.43,7.27,-7.57,14.1,11.4,3.17,12.8,-14.1
CN1CCN(c2cc(CCNC(=O)C3CCC3)nc(C3CC3)n2)CC1,-1.04,12.2,4.69,0.557,-4.74,-0.232,14.2,15.8,4.3,9.09,-9.84
CC(NC(=O)Nc1cccnc1N1CCCC1)c1nncn1C (configuration not stated),-3.96,5.41,-24,2.82,7.45,-2.81,-0.901,23.6,5.42,16.1,-9.41
